Measurements: the supplement of paper PMC11732987, “Enantioselective OTUD7B fragment discovery through chemoproteomics screening and high-throughput optimisation” (Communications Chemistry, 2025)

Columns and labels:
Experiment in all cases: log2 ratio of Biotin-Ahx-Ub-VS probe labelling (fragment/DMSO); higher = less target engagement (more negative = stronger competition), active = hit call of the paper (q ≤ 0.05, log2 ratio ≤ -1)
Conditions in all cases: compound concentration: 200 uM; treatment time: 3 h
[1] = molecular target: USP34 (UniProt Q70CQ2)
Chain of USP34 (Q70CQ2 whole entry, the tested form may be a part): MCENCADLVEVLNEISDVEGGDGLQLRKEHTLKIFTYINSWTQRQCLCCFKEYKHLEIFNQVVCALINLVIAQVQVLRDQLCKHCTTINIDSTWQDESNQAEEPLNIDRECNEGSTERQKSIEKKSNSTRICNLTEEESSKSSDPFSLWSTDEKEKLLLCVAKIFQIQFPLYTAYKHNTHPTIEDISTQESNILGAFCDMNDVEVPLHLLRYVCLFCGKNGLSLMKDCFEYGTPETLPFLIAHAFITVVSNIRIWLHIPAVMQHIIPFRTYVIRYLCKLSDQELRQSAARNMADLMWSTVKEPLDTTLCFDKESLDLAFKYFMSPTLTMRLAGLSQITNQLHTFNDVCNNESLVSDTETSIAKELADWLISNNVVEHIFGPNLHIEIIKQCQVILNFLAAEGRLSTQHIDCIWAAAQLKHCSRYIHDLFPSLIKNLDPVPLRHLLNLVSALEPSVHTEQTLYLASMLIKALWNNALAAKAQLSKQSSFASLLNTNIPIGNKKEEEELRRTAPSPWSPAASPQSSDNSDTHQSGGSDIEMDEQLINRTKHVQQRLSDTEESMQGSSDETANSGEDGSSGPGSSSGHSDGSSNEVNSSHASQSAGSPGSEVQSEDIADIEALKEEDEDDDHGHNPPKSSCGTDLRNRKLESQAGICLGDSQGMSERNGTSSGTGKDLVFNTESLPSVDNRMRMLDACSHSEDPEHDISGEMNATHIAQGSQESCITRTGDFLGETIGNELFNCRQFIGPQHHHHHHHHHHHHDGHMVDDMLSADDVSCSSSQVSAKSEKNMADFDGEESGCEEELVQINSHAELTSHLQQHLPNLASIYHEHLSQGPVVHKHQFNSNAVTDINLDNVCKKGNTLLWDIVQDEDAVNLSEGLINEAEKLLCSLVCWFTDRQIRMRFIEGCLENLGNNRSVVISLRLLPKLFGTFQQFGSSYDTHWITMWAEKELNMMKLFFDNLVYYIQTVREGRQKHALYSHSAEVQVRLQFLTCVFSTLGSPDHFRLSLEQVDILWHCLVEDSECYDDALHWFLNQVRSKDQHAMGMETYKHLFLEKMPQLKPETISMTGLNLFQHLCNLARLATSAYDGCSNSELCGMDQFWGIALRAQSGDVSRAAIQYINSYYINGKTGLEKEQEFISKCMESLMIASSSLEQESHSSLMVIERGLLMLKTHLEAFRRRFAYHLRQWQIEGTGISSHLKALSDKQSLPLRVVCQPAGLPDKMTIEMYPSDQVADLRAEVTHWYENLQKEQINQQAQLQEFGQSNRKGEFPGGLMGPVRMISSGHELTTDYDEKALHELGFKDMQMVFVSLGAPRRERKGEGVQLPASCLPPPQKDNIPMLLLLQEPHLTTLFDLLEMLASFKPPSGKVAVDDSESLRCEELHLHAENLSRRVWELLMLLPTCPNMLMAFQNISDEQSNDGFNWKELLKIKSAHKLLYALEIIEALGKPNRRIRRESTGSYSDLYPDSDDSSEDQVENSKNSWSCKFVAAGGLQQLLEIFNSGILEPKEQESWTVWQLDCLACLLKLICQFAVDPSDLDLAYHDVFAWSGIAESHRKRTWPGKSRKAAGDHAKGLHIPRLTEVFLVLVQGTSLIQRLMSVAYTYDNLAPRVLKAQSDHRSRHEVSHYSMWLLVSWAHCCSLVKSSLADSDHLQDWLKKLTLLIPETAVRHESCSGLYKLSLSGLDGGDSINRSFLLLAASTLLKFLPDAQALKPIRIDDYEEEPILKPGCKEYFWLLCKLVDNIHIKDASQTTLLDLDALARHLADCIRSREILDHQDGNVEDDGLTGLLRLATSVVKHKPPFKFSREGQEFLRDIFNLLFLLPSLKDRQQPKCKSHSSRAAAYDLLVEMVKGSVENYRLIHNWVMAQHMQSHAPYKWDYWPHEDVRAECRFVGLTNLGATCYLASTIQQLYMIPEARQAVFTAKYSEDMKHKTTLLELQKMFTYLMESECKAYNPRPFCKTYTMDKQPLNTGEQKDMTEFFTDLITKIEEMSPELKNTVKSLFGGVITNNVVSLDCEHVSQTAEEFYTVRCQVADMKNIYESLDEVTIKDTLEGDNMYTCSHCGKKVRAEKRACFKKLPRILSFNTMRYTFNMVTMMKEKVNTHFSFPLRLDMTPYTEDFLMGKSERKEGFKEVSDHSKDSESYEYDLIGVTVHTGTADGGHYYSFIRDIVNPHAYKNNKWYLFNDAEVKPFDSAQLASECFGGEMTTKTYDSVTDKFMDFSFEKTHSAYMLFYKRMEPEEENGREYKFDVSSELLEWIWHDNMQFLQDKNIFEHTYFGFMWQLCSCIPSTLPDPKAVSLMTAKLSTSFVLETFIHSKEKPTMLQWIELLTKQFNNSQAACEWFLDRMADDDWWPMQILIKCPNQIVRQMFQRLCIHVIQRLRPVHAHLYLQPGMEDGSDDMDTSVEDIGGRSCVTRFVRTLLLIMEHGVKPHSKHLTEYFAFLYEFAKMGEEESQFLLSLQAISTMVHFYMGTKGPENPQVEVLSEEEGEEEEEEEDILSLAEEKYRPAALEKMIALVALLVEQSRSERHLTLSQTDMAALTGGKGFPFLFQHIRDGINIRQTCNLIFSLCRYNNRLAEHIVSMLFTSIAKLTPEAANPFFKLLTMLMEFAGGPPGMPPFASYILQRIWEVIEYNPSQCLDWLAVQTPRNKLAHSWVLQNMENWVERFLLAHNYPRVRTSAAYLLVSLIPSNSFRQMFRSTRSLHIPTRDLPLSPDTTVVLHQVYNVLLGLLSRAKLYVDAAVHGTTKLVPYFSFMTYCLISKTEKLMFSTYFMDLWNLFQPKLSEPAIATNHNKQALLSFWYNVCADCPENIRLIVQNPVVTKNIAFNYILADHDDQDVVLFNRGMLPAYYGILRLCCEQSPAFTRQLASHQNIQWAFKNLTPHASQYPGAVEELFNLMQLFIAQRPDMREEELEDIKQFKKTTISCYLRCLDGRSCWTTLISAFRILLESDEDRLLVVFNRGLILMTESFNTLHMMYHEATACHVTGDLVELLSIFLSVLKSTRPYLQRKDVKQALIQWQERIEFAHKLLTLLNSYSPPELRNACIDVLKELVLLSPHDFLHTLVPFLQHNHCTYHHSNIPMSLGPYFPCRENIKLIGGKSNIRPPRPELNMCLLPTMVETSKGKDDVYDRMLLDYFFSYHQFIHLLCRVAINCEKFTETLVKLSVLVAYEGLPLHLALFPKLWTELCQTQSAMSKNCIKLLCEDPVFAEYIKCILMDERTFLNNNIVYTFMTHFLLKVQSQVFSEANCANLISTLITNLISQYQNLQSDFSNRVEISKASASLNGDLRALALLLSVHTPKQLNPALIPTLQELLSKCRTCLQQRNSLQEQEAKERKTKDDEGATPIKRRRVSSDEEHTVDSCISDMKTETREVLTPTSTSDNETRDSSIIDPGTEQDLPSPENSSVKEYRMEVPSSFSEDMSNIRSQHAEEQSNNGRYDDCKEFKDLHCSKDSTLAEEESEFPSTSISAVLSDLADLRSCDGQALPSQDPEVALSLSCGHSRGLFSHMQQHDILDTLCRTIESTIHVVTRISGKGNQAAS
Method in brief: (§1)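 Fragment (200 µM) or vehicle was incubated for 3 h with triplicate HEK293T lysate samples of 495 µg, which were then treated with Biotin-Ahx-Ub-VS at 0.5 µM final for 1 h. Labelled DUBs were enriched on NeutrAvidin, digested with LysC and trypsin, and analysed by diaPASEF LC-MS/MS. Values are average log2 fragment/vehicle ratios from an unpaired t-test on global-median-normalised Spectronaut label-free quantities, using proteins with ≥2 unique peptides.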

[2] = molecular target: T1, USP36 (UniProt Q9P275)
T1 sequence (whole entry): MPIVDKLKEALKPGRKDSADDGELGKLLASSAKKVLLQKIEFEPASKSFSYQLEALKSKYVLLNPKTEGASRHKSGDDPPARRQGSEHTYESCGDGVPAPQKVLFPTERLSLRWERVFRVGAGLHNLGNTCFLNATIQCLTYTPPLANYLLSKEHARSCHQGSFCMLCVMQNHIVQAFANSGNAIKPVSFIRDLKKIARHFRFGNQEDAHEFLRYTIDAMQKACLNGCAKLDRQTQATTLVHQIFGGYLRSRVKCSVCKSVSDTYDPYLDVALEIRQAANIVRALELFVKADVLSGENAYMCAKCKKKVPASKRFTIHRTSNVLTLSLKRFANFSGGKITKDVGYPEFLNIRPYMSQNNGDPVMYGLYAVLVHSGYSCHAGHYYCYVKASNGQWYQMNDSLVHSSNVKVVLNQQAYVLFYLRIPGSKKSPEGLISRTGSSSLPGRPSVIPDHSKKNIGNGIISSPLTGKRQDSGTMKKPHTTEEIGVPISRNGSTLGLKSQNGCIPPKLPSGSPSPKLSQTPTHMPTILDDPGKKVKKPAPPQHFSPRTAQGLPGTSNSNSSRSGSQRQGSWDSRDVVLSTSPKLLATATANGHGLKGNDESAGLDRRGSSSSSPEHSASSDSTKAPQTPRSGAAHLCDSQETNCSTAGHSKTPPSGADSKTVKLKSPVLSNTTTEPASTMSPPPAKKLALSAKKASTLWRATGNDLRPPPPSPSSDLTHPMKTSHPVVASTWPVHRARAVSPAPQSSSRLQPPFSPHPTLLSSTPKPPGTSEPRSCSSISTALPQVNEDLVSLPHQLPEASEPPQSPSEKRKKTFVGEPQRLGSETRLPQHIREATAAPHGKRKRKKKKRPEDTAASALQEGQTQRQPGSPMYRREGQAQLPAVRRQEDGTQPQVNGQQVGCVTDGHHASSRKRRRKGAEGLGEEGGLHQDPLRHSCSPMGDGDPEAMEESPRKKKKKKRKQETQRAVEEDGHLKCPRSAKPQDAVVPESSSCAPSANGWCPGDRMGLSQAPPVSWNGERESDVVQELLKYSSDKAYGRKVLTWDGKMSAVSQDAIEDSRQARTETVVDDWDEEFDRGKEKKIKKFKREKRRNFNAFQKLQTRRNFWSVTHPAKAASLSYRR
Method in brief: as §1

[3] = molecular target: T2, USP38 (UniProt Q8NB14)
T2 sequence (whole entry): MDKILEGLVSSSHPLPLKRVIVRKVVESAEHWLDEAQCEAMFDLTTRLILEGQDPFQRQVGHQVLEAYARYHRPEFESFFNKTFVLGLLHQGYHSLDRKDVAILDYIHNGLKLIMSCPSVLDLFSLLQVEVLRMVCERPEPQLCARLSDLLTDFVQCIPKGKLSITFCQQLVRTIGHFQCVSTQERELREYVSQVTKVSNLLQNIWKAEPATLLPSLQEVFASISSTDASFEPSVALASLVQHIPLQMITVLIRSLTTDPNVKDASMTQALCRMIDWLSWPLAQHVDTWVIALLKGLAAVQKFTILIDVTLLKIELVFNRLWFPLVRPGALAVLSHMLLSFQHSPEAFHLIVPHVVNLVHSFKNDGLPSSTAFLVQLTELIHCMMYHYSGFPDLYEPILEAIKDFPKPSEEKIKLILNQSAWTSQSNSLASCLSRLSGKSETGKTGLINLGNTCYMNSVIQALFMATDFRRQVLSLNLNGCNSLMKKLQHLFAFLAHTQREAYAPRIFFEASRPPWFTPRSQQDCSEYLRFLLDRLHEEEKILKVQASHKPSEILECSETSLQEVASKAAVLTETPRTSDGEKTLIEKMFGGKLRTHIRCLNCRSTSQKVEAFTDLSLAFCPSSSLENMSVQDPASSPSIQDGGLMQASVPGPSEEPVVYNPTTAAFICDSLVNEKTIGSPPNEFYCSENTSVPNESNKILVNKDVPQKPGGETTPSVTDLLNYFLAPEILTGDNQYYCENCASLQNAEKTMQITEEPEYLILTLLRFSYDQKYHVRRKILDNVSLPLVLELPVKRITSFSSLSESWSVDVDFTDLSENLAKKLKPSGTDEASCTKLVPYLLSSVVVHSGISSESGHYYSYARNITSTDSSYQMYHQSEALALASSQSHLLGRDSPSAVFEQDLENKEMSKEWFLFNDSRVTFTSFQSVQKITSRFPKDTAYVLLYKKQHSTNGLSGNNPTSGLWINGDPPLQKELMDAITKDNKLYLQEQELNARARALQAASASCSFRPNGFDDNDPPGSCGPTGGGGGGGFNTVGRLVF
Method in brief: as §1

[4] = molecular target: T3, USP39 (UniProt Q53GS9)
T3 sequence (whole entry): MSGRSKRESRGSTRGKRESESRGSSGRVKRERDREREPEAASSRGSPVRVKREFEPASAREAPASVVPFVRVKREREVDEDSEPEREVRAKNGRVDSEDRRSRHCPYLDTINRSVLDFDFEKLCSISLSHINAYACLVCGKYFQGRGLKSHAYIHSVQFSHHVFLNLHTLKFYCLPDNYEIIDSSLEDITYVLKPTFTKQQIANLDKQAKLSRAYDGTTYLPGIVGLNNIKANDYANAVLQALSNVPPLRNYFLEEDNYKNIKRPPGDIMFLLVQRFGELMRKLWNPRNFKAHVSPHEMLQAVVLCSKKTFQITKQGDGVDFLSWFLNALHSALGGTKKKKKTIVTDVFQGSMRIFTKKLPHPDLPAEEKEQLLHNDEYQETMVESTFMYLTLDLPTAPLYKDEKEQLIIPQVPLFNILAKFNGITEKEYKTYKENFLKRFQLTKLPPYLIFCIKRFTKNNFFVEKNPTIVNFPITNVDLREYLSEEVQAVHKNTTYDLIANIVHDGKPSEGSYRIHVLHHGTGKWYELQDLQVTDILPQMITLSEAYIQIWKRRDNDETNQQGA
Method in brief: as §1

[5] = molecular target: T4, USP4 (UniProt Q13107)
T4 sequence (whole entry): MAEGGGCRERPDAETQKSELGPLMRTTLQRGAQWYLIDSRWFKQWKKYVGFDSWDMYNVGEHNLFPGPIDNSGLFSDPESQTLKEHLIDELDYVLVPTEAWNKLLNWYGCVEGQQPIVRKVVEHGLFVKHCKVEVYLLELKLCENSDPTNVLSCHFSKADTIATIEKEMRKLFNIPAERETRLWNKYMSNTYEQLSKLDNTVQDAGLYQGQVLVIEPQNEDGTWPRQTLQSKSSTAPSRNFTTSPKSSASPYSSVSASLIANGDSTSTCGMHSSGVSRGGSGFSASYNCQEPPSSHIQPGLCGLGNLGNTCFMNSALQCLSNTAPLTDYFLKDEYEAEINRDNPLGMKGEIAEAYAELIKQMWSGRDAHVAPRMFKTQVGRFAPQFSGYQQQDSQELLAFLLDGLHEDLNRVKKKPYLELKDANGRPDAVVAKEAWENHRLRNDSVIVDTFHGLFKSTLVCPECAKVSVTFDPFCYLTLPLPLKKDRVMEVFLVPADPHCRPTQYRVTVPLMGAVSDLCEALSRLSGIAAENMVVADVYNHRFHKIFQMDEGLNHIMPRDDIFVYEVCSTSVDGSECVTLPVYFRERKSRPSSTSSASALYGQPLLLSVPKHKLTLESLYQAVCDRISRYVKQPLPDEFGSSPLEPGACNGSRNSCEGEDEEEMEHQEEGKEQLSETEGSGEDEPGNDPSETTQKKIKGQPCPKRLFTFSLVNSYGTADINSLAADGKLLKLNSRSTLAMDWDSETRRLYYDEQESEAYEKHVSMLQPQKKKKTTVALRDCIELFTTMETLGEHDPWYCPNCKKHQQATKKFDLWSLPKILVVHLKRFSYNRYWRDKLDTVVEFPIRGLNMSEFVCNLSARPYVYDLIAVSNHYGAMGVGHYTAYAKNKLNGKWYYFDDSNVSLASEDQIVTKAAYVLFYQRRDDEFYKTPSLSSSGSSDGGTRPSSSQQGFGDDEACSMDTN
Method in brief: as §1

Measured: log2 ratio of Biotin-Ahx-Ub-VS probe labelling

CS(=O)(=O)c1ccc(CNC(=O)CCl)cc1
inactive: [1] -0.0991 | [2] -0.225 | [3] -0.0436 | [4] 0.204 | [5] -0.0105
